According to PubChem BioAssay (NCATS):
Several values for one entry are separate records, joined by “and”; a condition that tells them apart may be missing. Identical values can stand only once. Records with an inconclusive call do not appear. Activity calls are given as the source filed them. Calls come from the whole dose curve; as a rule, active = well fitted inhibition curve with a large enough effect in the signal ratio, with a control signal flat (not every such curve was filed as active); inconclusive = small, poorly fitted or top-dose-only effect, or effect the other way, or a change in a side signal; inactive = no such curve, though single readings can be large or run the other way; the % refers to the signal ratio.

Biological target: Retinoic acid receptor RXR-alpha (Homo sapiens) (UniProt P19793)
Experiment: qHTS assay for small molecule antagonists of retinoid X receptor alpha signaling (AID 588546)
Conditions: HEK293T RXRa-UAS-bla, beta-lactamase ratio, antagonist mode
Source text: NIH Chemical Genomics Center [NCGC] U.S. Environmental Protection Agency [EPA] National Institutes of Environmental Health Sciences [NIEHS] National Toxicology Program [NTP] NCGC Assay Overview The Retinoid X receptor (RXR), a nuclear hormone receptor is expressed in liver, spleen, placenta, epidermis, central nervous system. These receptors are able to form homo and heterodimers with other nuclear receptors and due to this heterodimerizing ability, RXR functions as master regulators producing diverse physiological effects. Three subtypes of RXR exist; alpha, beta and gamma. Retinoid X receptor alpha (RXR-alpha) has potential roles in metabolic signaling pathways, skin alopecia, dermal cysts, cardiac development, insulin sensitization etc. Therefore screening environmental chemicals on RXR-alpha signaling can be used for the studies focused on such therapeutic applications.
NCGC Assay Protocol Summary Using a beta-lactamase reporter-gene under control of Retinoid X receptor--alpha (RXR-alpha) response element, a cell-based assay [GeneBLAzer (RXR-alpha -UAS-bla assay developed by Invitrogen] was used to measure RXR-alpha ligands signaling. GeneBLAzer RXR-alpha -UAS-bla HEK293T cells were used with assay medium containing 2% charcoal-stripped FBS. The assay was performed in clear bottom black Greiner 1536-well plates. Library compounds were measured for their ability to inhibit the reporter gene activity. Compounds were screened in a titration series in 1536-well format. The fluorescence intensity (405 nm excitation, 460/530 nm emission) was measured using an EnVision plate reader. Data was normalized relative to 9-cis-retinoic acid control (500 nM, 100%), and DMSO only wells (basal, 0%). Concentration-response titration points for each compound were fitted to the Hill equation yielding concentrations of half-maximal inhibition (IC50) and maximal response (efficacy) values. qHTS protocol for RXR-alpha beta-lactamase assay in antagonist mode [Step] [Parameter] [Value] [Description] 1. Reagent; 5 uL; 2500 cells/well 2. Incubation; 37 C for 4 hrs 3. Compounds; 23 nL; 0.59 nM to 92 uM 4. Controls (DMSO); 23 nL 5. Agonist (Stimulator); 1uL; 9-cis-retinoic acid at 500 nM and 100 nM final concentrations 6. Incubation; 37 C for 18 hrs 7. Detection reagent; 1 uL of CCF4-dye 8. Incubation; RT for 2 hrs 9. Detection; Fluorescence; Envision plate reader
% is set by controls: 0 for no effect and ±100 for the full control effect.

Sequence of Retinoic acid receptor RXR-alpha (Homo sapiens) (P19793 whole entry, looked up): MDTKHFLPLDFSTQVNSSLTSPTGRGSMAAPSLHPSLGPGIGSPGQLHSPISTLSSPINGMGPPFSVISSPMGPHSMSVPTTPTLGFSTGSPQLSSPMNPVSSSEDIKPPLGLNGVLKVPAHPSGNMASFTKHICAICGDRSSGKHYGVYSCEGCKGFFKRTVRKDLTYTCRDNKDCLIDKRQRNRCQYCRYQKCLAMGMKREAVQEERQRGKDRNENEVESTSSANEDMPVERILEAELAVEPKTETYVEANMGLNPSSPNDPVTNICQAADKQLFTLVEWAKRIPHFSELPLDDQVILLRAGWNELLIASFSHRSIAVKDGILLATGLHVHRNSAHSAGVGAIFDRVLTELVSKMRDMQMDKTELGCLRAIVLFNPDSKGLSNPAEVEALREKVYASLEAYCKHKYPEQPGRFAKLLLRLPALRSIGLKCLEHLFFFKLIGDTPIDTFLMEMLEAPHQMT

Structure (SMILES)	max response
O=C1c2ccccc2C(=O)c2ccccc21	-15.9% (inactive)
CCC(C)(C)c1ccc(O)cc1	7.35% (inactive) and 8.15% (inactive)
O=C1c2ccccc2C(=O)C1C(=O)C(c1ccccc1)c1ccccc1	13.2% (inactive)
O=P1(N(CCCl)CCCl)NCCCO1 (centres undefined)	8.47% (inactive) and -0.0175% (inactive)
C[C@]12CCC(=O)C=C1CC[C@@H]1[C@@H]2CC[C@@]2(C)[C@H]1CC[C@]2(C)O	36.9% (inactive)
CC1(C)C(C=C(Cl)Cl)C1C(=O)OC(C#N)c1cccc(Oc2ccccc2)c1 (centres undefined)	-18% (inactive)
Nc1ccccc1	4.87% (inactive)
[N-]=[N+]=CC(=O)OC[C@H](N)C(=O)O	7.74% (inactive)
COc1cc(OC)c(OC)cc1C=O	-9.79% (inactive)
C[C@]1(O)CC[C@H]2[C@@H]3CCC4=CC(=O)CC[C@]4(C)[C@@]3(F)[C@@H](O)C[C@@]21C	-6.75% (inactive)
COP(=S)(OC)Oc1ccc(SC)c(C)c1	-5.05% (inactive) and -30% (inactive)
COP(=S)(OC)Oc1cc(Cl)c(Cl)cc1Cl	-5.5% (inactive)
CCCC(C)(COC(N)=O)COC(N)=O	-3.87% (inactive)
CCOC(=O)CC(SP(=S)(OC)OC)C(=O)OCC (centres undefined)	-24.3% (inactive) and -13.6% (inactive) and -13.7% (inactive)
Nc1ccc([As](=O)(O)O)cc1	-8.6% (inactive)
Nc1ccccc1C(=O)O	6.99% (inactive)
CC(C)c1cccc(C(C)C)c1O	16.4% (inactive)
C[C@]12CCC(=O)C=C1CC[C@@H]1[C@@H]2CC[C@]2(C)C(=O)CC[C@@H]12	1.25% (inactive)
Nc1nc(N)nc(NC2CC2)n1	6.27% (inactive)
NCCc1ccc(O)cc1	-2.52% (inactive)
O=C(O)CCCc1ccc(N(CCCl)CCCl)cc1	8.7% (inactive) and 8.13% (inactive)
CC(C)NC(C)C	9.42% (inactive)
Oc1ccc(Cl)cc1	-3.06% (inactive)
COC(=O)C(c1ccccc1)C1CCCCN1 (centres undefined)	-5.94% (inactive)
